# Results reported in PubChem BioAssay (EPA / NIEHS).
# Where “and” joins values, the source holds several entries; their conditions need not be identical. Identical values can stand only once. Calls of active or inactive are those of the source. How the source made its calls: active means hit-call score of the fitted dose curve at least 0.9, where 1 is the maximum; inconclusive means response in the unintended direction; inactive means score below 0.9.
# System: Thyroperoxidase (TPO), gene 54314
# Test: CCTE_Simmons_AUR_rTPO: CCTE's Amplex UltraRed Assay for Thyroperoxidase (TPO) Inhibition, Simmons Lab (AID 2283662);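 on AC50: potency for loss of signal meaning inhibition of peroxidase activity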
# Experimental: CCTE_Simmons_AUR_rTPO is a biochemical, single-readout assay that uses microsomes from rat thyroid gland in a tissue-based cell-free assay. Measurements were taken 0.5 hour after chemical dosing in a 384-well plate.CCTE_Simmons_AUR_rTPO is the assay component measured from the CCTE_Simmons_AUR_rTPO assay. It is designed to make measurements of thyroperoxidase (TPO) activity as detected with fluorescence intensity signals using the Amplex UltraRed technology as a form of enzyme activity reporter.Data from the assay component CCTE_Simmons_AUR_rTPO was analyzed at the endpoint, CCTE_Simmons_AUR_rTPO, in the positive analysis fitting direction relative to DMSO as the negative control and baseline of activity. Using a type of enzyme reporter, the Amplex UltraRed assay, loss-of-signal activity can be used to understand decreased peroxidase activity in the presence of excess […]. To generalize the intended target to other relatable targets, this assay endpoint is annotated to the oxidoreductase intended target family, where the subfamily is peroxidase.
# As described previously (Paul et al., 2014), the AUR substrate was repurposed to detect peroxidase (ie, TPO) activity in the presence of excess H2O2 for the AUR-TPO assay. The reaction profile for the 384-well format AUR-TPO assay is scaled to an 80 ul assay volume containing 25 uM AUR, 300 uM H2O2, and 5 ug microsomal protein in 200 mM phosphate buffer. The assay concentration of thyroid microsomal protein was approximately […]. First, rat microsomes containing TPO and diluent 200mM potassium phosphate buffer were added to opaque, black 384-well plates (Greiner, BioExpress; Kaysville, Utah) using an automated liquid handler (BioTek MicroFlo; Winooski, Vermont) with a plastic 5 ul tubing cassette. Similarly, AUR was added next by automated liquid handling. Test compounds were administered using a HDRT as described earlier to achieve a 0.5% final DMSO concentration. Finally, H2O2 (300 uM, final concentration) was then added by the BioTek MicroFlo to initiate the reaction. Microplates were incubated at 37C in the dark for 30min. Plates were then shaken on a fluorescence plate reader (FLUOStar Optima, BMG LabTech; GmbH, Germany), and endpoint fluorescence (top read) was measured using 10 flashes per well at 544/590nm excitation/emission. Three biological replicates of technical singles were run for every chemical concentration tested. A titrated range of MMI served as a positive control for TPO inhibition on each plate of the AUR-TPO screening campaign. Test chemicals were administered as a titrated series of 8 concentrations from 5 nM up to 87.5 uM [final] for 30 minutes prior to single endpoint detection. Dimethylsulfoxide [DMSO] was used as the vehicle control. Methimazole [MMI] was used as the positive control and was administered as a titrated series of 8 concentrations from 1 nM up to 271 uM [final].
SMILES,AC50,outcome
C[C@](N)(Cc1ccc(O)c(O)c1)C(=O)O,0.696 µM (active),–
O=C(CCCCCCCCc1cccnc1)N1CCC(C=C(c2ccccc2)c2ccccc2)CC1,27.6 µM (active),–
CC/C(=C\C(=N/O)C(N)=O)C(C)[N+](=O)[O-] (configuration not stated),26.3 µM (active),–
O=P(OC(CCl)CCl)(OC(CCl)CCl)OC(CCl)CCl,–,inactive
O=C(O)c1cccc(N(Cc2cccnc2)c2ccc(OC(F)F)c(OC(F)F)c2)c1,31.2 µM (active),–
O=C(O)CCN(C1(C(=O)NO)CCCC1)S(=O)(=O)c1ccc(Oc2ccc(F)cc2)cc1,27.7 µM (active),–
CCCCCCc1ccc(O)cc1O,0.00854 µM (active),–
Cc1ccc(N)cc1O,1.18 µM (active),–
CCCN(C1CCN(C(=O)C2CCNCC2)CC1)[C@@H]1CCc2ccc(OC)cc2C1,–,inactive
CN(C)c1ccc(Cc2ccc(N(C)C)cc2)cc1,12 µM (active),–
CN(C)c1ccc(N=NS(=O)(=O)O)cc1,21.7 µM (active),–
Nc1ccc(Nc2ccccc2)cc1,3.09 µM (active),–
CC(C)=CCC/C(C)=C\CO,8.64 µM (active),–
NC(=O)NO,43.8 µM (active),–
CC(C)=CCCC(C)CCO (configuration not stated),–,inactive
CC[C@H](C)C(=O)O[C@H]1C[C@@H](C)C=C2C=C[C@H](C)[C@H](CC[C@@H]3C[C@@H](O)CC(=O)O3)[C@H]21,40.3 µM (active) and 43.8 µM (active),–

SMILES,AC50,outcome
CC(C)(O)c1coc(S(=O)(=O)NC(=O)Nc2c3c(cc4c2CCC4)CCC3)c1,7.6 µM (active),–
CCC(C)(C)C(=O)O[C@H]1C[C@@H](C)C=C2C=C[C@H](C)[C@H](CC[C@@H]3C[C@@H](O)CC(=O)O3)[C@H]21,43.8 µM (active),–
CCNc1ccccc1,–,inactive
C=CC(=C)CCC=C(C)C,–,inactive
Nc1cccc(N)c1,5.02 µM (active),–
Oc1ccc2c(c1)-c1ccccc1C2,10.6 µM (active),–
O=C(OC[C@H]1O[C@@H](OC(=O)c2cc(O)c(O)c(OC(=O)c3cc(O)c(O)c(O)c3)c2)[C@H](OC(=O)c2cc(O)c(O)c(OC(=O)c3cc(O)c(O)c(O)c3)c2)[C@@H](OC(=O)c2cc(O)c(O)c(OC(=O)c3cc(O)c(O)c(O)c3)c2)[C@@H]1OC(=O)c1cc(O)c(O)c(OC(=O)c2cc(O)c(O)c(O)c2)c1)c1cc(O)c(O)c(OC(=O)c2cc(O)c(O)c(O)c2)c1,1.03 µM (active),–
O=c1n(CC2CO2)c(=O)n(CC2CO2)c(=O)n1CC1CO1 (configuration not stated),21.1 µM (active),–
CCOc1cccc(-n2cc(C(=O)N3CCN(c4cc(C(=O)O)c5ccccc5c4)CC3)nc2-c2ccc(C)cc2)c1,43.8 µM (active),–
CCn1nc(Cc2ccccc2)cc1C1CCN(C[C@H]2C[C@H](N(C)[C@@H](C(=O)O)C(C)C)C[C@@H]2c2cccc(F)c2)CC1,30.7 µM (active),–
Nc1nc2ncc(CNc3ccc(C(=O)N[C@@H](CCC(=O)O)C(=O)O)cc3)nc2c(=O)[nH]1,20.5 µM (active),–
CC(C)=CCCC(C)=CC=O,43.8 µM (active),–
On1ccccc1=S,17.5 µM (active),–
Cc1[nH]cnc1C[C@H]1CCc2c(C)c3ccccc3n2C1=O,27.6 µM (active),–
CCOC(=O)c1ccc(C2CCC(NC[C@H](O)COc3ccc(O)c(NS(C)(=O)=O)c3)CC2)cc1 (some centres not stated),1.12 µM (active),–
Cn1cnc([N+](=O)[O-])c1Sc1ncnc2nc[nH]c12,30.4 µM (active),–
